This assay has as its target Beta-2 adrenergic receptor (Homo sapiens) (UniProt P07550). Description: Adrenergic beta2 receptor (ADRB2) small molecule agonists, cell-based qHTS assay (AID 1963593). In a few lines: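 CHO cells stably over-expressing ADRB2 were plated overnight at 37C, then dosed with compounds plus a stimulation mix containing 100uM IBMX and 25uM Ro-20-1724 for 0.5hr at room temperature. cAMP was measured by HTRF competition, 1hr.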
(In qHTS, concentration-response curves come from the screen itself.)

Records with an inconclusive call do not appear. Where a call stands in place of a potency, no number is given. Calls of active or inactive are those of the source. Calls follow the shape of the full dose curve.
Potency is read from the fitted curve at half-maximal effect.

Chain of Beta-2 adrenergic receptor (Homo sapiens) (P07550 whole entry, looked up): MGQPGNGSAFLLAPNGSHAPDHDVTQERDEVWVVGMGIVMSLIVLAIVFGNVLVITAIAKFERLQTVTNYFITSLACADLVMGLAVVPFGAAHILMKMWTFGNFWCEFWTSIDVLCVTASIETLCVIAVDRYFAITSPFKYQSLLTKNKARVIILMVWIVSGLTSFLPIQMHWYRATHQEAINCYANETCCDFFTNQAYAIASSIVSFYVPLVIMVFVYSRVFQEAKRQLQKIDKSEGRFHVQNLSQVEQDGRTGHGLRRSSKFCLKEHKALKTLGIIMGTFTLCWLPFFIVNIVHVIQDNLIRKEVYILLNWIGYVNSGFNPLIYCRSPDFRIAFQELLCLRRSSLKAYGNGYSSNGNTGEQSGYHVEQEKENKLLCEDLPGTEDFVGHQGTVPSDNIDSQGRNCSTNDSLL

For `O=C1c2ccccc2S(=O)(=O)N1CCCCN1CCN(c2ncccn2)CC1`, the Potency entry was “inactive”.
Regarding `CC1(C)Cc2cccc(N)c2O1`, the Potency result is “inactive”.
Regarding `C#Cc1ccc(-c2ccccc2F)cc1`, the Potency result was “inactive”.
As for `CCCCCOc1ccc(C2SC(=O)NC2=O)cc1OCC` (stereo not drawn), the entry is “inactive”; as for `O=C(O)CCNC(=O)c1ccccc1`, “inactive”.
As for `Nc1c2c(nc3c1CCC3)CCCC2`, the entry is “inactive”.
For `CCCCOC(=O)CC` the value was “inactive”; for `CCCCCCCCCCOCC(O)CN` (stereo not drawn), “inactive”; for `O=C(O)CCCCCCC(=O)O`, “inactive”.
With `O=C(O)CCN(C1(C(=O)NO)CCCC1)S(=O)(=O)c1ccc(Oc2ccc(F)cc2)cc1`, the Potency result is “inactive”.
As for `C=CC(=C)CC/C=C(\C)CCC=C(C)C`, the entry is “inactive”; as for `Cc1c(F)cc2c(=O)c(C(=O)O)cn3c2c1CCC3C` (stereo not drawn), “inactive”.
As for `C[C@@H]1CN(c2c(F)c(N)c3c(=O)c(C(=O)O)cn(C4CC4)c3c2F)C[C@H](C)N1`, the entry is “inactive”; as for `C=CCn1c(=O)n(CC=C)c(=O)n(CC=C)c1=O`, “inactive”; as for `CN(C)CCN1C(=O)c2ccccc2N(C)c2ccccc21`, “inactive”.
For `O=[N+]([O-])c1ccc(/C=N\O)o1` the value was “inactive”.
In the case of `CCOC(=O)CCC(=O)OCC`, the Potency result was “inactive”.
For `COc1cc(OC)cc(OC)c1` the value was “inactive”.
Consider `Cc1ccccc1C#N`, for which the Potency entry is “inactive”.
As for `C#CCN[C@@H]1CCc2ccccc21`, the figure is 29.8 µM (active).
For `CCCCNc1c(C(=O)OCC)c(C)nc2c1cnn2CC` the value was “inactive”; for `CCN(CC)CC(=O)Nc1c(C)cccc1C(=O)OC`, “inactive”; for `CC(C)CC(=O)C1C(=O)c2ccccc2C1=O`, “inactive”.
As for `CCCCCc1ccc(N)cc1`, the entry is “inactive”.
As for `CN(C)c1ccc(CCO)cc1`, the Potency entry is “inactive”.
As for `O=C(NCCO[N+](=O)[O-])c1cccnc1`, the entry is “inactive”.
For `CC1=CC[C@H](C(C)C)C=C1` the value was “inactive”; for `CCOC(=O)C(=O)c1csc(NC=O)n1`, “inactive”.
As for `Nc1nc(-c2ccccc2)c(Br)c(=O)[nH]1`, the entry is “inactive”; as for `CCCCC(CC)COC(=O)COc1ccc(Cl)cc1Cl` (stereo not drawn), “inactive”; as for `CN(C)CCCSc1ccccc1NC(=O)/C=C/c1ccccc1`, “inactive”.
Take `CCNS(=O)(=O)c1ccc(C)cc1`: the Potency result is “inactive”.
For `O=C(NCC1CN(c2ccc(N3CCOCC3=O)cc2)C(=O)O1)c1ccc(Cl)s1` (stereo not drawn) the value was “inactive”.
As for `CN(C)CCc1c[nH]c2ccc(CS(=O)(=O)N3CCCC3)cc12`, the entry is “inactive”.
With `C[C@@H]1[C@H](O)[C@@H](C)/C=C/C=C\C=C\C=C\C=C\C=C\C=C\[C@H](O[C@@H]2O[C@H](C)[C@@H](O)[C@H](N)[C@@H]2O)C[C@@H]2O[C@](O)(C[C@@H](O)C[C@@H](O)[C@H](O)CC[C@@H](O)C[C@@H](O)CC(=O)O[C@H]1C)C[C@H](O)[C@H]2C(=O)O` (stereo in doubt), the Potency entry was “inactive”.
As for `CCC1NC(=O)c2cc(S(N)(=O)=O)c(Cl)cc2N1` (stereo not drawn), the entry is “inactive”; as for `CC(=O)OC[C@H]1O[C@@H](n2ncc(=O)[nH]c2=O)[C@H](OC(C)=O)[C@@H]1OC(C)=O`, “inactive”; as for `C/C=C/C=C/COC(=O)C(C)C`, “inactive”.
Turning to `CNC(=O)c1ccccc1Sc1ccc2c(/C=C/c3ccccn3)n[nH]c2c1`, the Potency entry is “inactive”.
As for `OC1CCC(C2CCCCC2)CC1` (stereo not drawn), the entry is “inactive”.
`C/C=C(/C(=C/C)c1ccc(O)cc1)c1ccc(O)cc1`: the Potency entry is “inactive”.
For `COc1c(C)c2c(c(O)c1C/C=C(\C)CCC(=O)O)C(=O)OC2` the value was “inactive”.
For `CCC(CO)(CO)[N+](=O)[O-]` the value was “inactive”.

The record behind these values is PubChem BioAssay (Tox21).
